Activity calls are given as the source filed them. The calls were made as follows: active = hit-call score of the fitted dose curve at least 0.9, where 1 is the maximum; inactive = score below 0.9.
Experiments:
[1] = read-out: Monocyte Chemoattractant Protein-1 (MCP1), CCL2 (gene 6347); test: BSK_LPS_MCP1: BioMAP Diversity Plus: LPS Assay for Monocyte Chemoattractant Protein-1 (MCP1) Biomarker Activity (AID 2283081); settings: primary human HUVEC with PBMC; actives raise or lower the signal;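 as to AC50: secreted MCP-1 protein quantified by ELISA in culture supernatant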
In short: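 ELISA read-out of MCP-1 after 24 h chemical dosing of a human umbilical vein endothelial cell/peripheral blood mononuclear cell co-culture stimulated with LPS. Gain or loss of signal fitted relative to DMSO controls.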

[2] = BSK_LPS_PGE2: BioMAP Diversity Plus: LPS Assay for Prostaglandin E2 (PGE2) Biomarker Activity (AID 2283082); settings: primary human HUVEC with PBMC; actives raise or lower the signal;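 as to AC50: secreted prostaglandin E2 measured by ELISA in LPS-stimulated co-culture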
In short: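 Endpoint derived from bidirectional curve fitting versus DMSO of ELISA-measured PGE2 in LPS-stimulated human primary vascular co-culture (HUVEC with PBMC) harvested at 24 h.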

[3] = read-out: Macrophage colony-stimulating factor (MCSF), CSF1 (gene 1435); test: BSK_LPS_MCSF: BioMAP Diversity Plus: LPS Assay for Macrophage colony-stimulating factor (MCSF) Biomarker Activity (AID 2283083); settings: primary human HUVEC with PBMC; actives raise or lower the signal
In short: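 HUVEC + PBMC co-culture (human primary), 24 h post-dose; M-CSF by ELISA; gain/loss of signal fitted bidirectionally vs DMSO baseline.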

[4] = read-out: Tissue Factor, F3 (gene 2152); test: BSK_LPS_TissueFactor: BioMAP Diversity Plus: LPS Assay for Tissue Factor Biomarker Activity (AID 2283084); settings: primary human HUVEC with PBMC; actives raise or lower the signal
In short: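 HUVEC/PBMC co-culture, LPS-activated; CD142 ELISA read 24 h post-dose; bidirectional curve fit vs DMSO negative control.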

[5] = read-out: Tumor necrosis factor (Homo sapiens) (UniProt P01375); test: BSK_LPS_TNFa: BioMAP Diversity Plus: LPS Assay for Tumour Necrosis Factor alpha (TNFa) Biomarker Activity (AID 2283085); settings: primary human HUVEC with PBMC; actives raise or lower the signal
In short: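 Primary human vascular co-culture of HUVEC and PBMC; TNFa ELISA 24 h after treatment, analysed as increase or decrease relative to DMSO control.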

[6] = read-out: Vascular cell adhesion molecule 1 (VCAM1), VCAM1 (gene 7412); test: BSK_LPS_VCAM1: BioMAP Diversity Plus: LPS Assay for Vascular cell adhesion molecule 1 (VCAM1) Biomarker Activity (AID 2283086); settings: primary human HUVEC with PBMC; actives raise or lower the signal
In short: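 Primary human vascular co-culture (umbilical vein endothelium plus PBMC) stimulated with LPS received chemical; 24 h later VCAM-1 was read by ELISA. Overt cytotoxicity was assessed by sulforhodamine B staining of parallel cultures at the same time point.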

[7] = read-out: CD38, CD38 (gene 952); test: BSK_SAg_CD38: BioMAP Diversity Plus: SAg Assay for CD38 Biomarker Activity (AID 2283087); settings: primary human HUVEC with PBMC; actives raise or lower the signal
In short: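 Fluorescence ELISA of cell-surface CD38 served as the read-out, with either increase or decrease fitted against DMSO controls. Cells were a human umbilical vein endothelium plus PBMC co-culture under SEB/TSST-1 stimulation, measured 24 h after dosing.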

[8] = read-out: CD40, CD40 (gene 958); test: BSK_SAg_CD40: BioMAP Diversity Plus: SAg Assay for CD40 Biomarker Activity (AID 2283088); settings: primary human HUVEC with PBMC; actives raise or lower the signal
In short: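 HUVEC/PBMC co-culture, 24 h post-dose; CD40 by ELISA, fluorescence intensity; bidirectional fit vs DMSO negative control.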

[9] = read-out: CD69, CD69 (gene 969); test: BSK_SAg_CD69: BioMAP Diversity Plus: SAg Assay for CD69 Biomarker Activity (AID 2283089); settings: primary human HUVEC with PBMC; actives raise or lower the signal;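 as to AC50: cell surface CD69 protein quantified by ELISA with fluorescence detection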
In short: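 HUVEC co-cultured with PBMC were dosed with chemical, and CD69 was measured by ELISA with fluorescence read-out 24 h later. Bidirectional curve fitting used DMSO as negative control and activity baseline.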

[10] = read-out: Monocyte Chemoattractant Protein-1 (MCP1), CCL2 (gene 6347); test: BSK_SAg_MCP1: BioMAP Diversity Plus: SAg Assay for Monocyte Chemoattractant Protein-1 (MCP1) Biomarker Activity (AID 2283090); settings: primary human HUVEC with PBMC; actives raise or lower the signal
In short: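 MCP-1 levels in the endothelial–PBMC SAg co-culture were quantified by ELISA at 24 h post-dosing; both increases and decreases versus DMSO scored. Cytotoxicity monitored by SRB total protein in parallel cultures.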

[11] = read-out: Monokine induced gamma interferon (MIG), CXCL9 (gene 4283); test: BSK_SAg_MIG: BioMAP Diversity Plus: SAg Assay for Monokine induced gamma interferon (MIG) Biomarker Activity (AID 2283092); settings: primary human HUVEC with PBMC; actives raise or lower the signal
In short: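 HUVEC plus human PBMC co-culture, chemicals dosed and MIG (CXCL9) quantified by ELISA at 24 h. Bidirectional curve fitting against DMSO as negative control and baseline, so both gain and loss of signal count as activity.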

[12] = BSK_SAg_PBMCCytotoxicity: PBMC Cytotoxicity Assessment in the BioMAP Diversity Plus: SAg Assay (AID 2283093); settings: primary human HUVEC with PBMC;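 also: PBMC viability measured as Alamar Blue reduction fluorescence at 546/580 nm; fitted both ways against DMSO so a hit may be loss or gain of signal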;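 as to AC50: PBMC superantigen activated with SEB plus TSST-1 one hour after compound addition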
In short: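 Compound added to 75,000 PBMC/well for 1 h; SEB and TSST-1 then added at 20 ng/mL final each; 90 h incubation; Alamar Blue 6 h; read 546/580 nm ex/em. Activity fitted bidirectionally relative to DMSO baseline.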

[13] = read-out: Interleukin-8 (IL8), CXCL8 (gene 3576); test: BSK_SAg_IL8: BioMAP Diversity Plus: SAg Assay for Interleukin-8 (IL8) Biomarker Activity (AID 2283094); settings: primary human HUVEC with PBMC; actives raise or lower the signal
In short: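 In this co-culture of human umbilical vein endothelium with peripheral blood mononuclear cells, IL-8 is assayed by ELISA at 24 h. DMSO serves as baseline for bidirectional curve fitting.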

[14] = BSK_SAg_Proliferation: Cell Proliferation Assessment in the BioMAP Diversity Plus: SAg Assay (AID 2283095); settings: primary human HUVEC with PBMC;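 also: relative cell number as total protein by SRB absorbance in sub-confluent culture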
In short: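 Readout is SRB-stained protein (560 nm) in a primary human HUVEC and PBMC co-culture; sub-confluent cultures are read at 96 h. Activity is fitted bidirectionally using DMSO as baseline.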

[15] = BSK_SAg_SRB: Viability Assessment in the BioMAP Diversity Plus: SAg Assay (AID 2283096); settings: primary human HUVEC with PBMC;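 also: cells read one day after compound addition; hits may be either gain or loss of signal compared with DMSO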
In short: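 Total protein by sulforhodamine B staining, 24 h after dosing, in HUVEC–PBMC co-culture; DMSO-referenced bidirectional fitting.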

[16] = read-out: E-selectin (Homo sapiens) (UniProt P16581); test: BSK_SAg_Eselectin: BioMAP Diversity Plus: SAg Assay for Eselectin Biomarker Activity (AID 2283091); settings: primary human HUVEC with PBMC; actives raise or lower the signal
In short: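 E-selectin ELISA readout at 24 h post-dosing in human umbilical vein endothelial cell/PBMC co-culture; gain or loss of signal fitted relative to DMSO baseline.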

Measured: AC50

E-selectin (Homo sapiens), sequence (P16581 whole entry, looked up): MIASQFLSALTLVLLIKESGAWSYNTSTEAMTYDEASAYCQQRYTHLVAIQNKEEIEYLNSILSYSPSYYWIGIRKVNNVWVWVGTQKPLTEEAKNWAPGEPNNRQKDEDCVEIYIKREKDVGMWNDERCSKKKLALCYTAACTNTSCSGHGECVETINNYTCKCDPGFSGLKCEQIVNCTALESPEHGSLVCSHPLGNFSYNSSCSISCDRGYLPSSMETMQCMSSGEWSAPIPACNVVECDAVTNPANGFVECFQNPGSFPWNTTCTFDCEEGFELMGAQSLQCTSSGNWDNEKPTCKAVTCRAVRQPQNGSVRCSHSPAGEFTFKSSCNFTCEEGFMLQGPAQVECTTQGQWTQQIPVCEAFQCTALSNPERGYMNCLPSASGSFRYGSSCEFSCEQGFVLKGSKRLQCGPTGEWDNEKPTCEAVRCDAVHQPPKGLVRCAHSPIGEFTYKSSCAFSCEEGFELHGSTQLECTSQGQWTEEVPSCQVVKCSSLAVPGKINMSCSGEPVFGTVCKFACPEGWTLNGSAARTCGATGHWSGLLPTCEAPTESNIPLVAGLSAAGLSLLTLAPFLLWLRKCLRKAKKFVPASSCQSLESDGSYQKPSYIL
Tumor necrosis factor (Homo sapiens), sequence (P01375 whole entry, looked up): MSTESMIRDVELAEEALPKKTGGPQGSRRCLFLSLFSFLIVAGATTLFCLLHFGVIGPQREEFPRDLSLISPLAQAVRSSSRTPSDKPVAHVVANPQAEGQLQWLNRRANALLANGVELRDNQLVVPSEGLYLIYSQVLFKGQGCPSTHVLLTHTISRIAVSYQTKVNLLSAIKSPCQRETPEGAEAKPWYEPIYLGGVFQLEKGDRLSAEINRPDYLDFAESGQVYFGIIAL

Cc1c(C)c2c(c(C)c1O)CCC(C)(COc1ccc(CC3SC(=O)NC3=O)cc1)O2 (stereo not given)
active: [1] 30.8 µM | [2] 32.5 µM | [3] 31.6 µM | [4] 34.8 µM | [5] 31.6 µM | [6] 30.5 µM | [7] 24.9 µM | [8] 14.9 µM | [9] 21.5 µM | [10] 32.6 µM | [11] 31.6 µM | [12] 20 µM | [13] 32.8 µM | [14] 14.1 µM | [15] 23.7 µM

O=C(O)CN(CC(=O)O)CC(=O)O
inactive: [1] | [2] | [3] | [4] | [5] | [6] | [7] | [8] | [9] | [10] | [16] | [11] | [12] | [13] | [15]

CC(C)(C)c1ccccc1
inactive: [1] | [2] | [3] | [4] | [5] | [6] | [7] | [8] | [9] | [10] | [11] | [12] | [13] | [14] | [15]

CCCC(=O)O
inactive: [1] | [2] | [3] | [4] | [5] | [6] | [7] | [8] | [9] | [10] | [16] | [11] | [12] | [13] | [15]

COc1ccc(OC(F)(F)F)cc1CN[C@H]1CCCN[C@H]1c1ccccc1
active: [1] 7.98 µM | [6] 14.6 µM | [9] 20 µM | [12] 26.6 µM | [13] 12.4 µM | [15] 31.1 µM
inactive: [2] | [3] | [4] | [5] | [7] | [8] | [10] | [16] | [11]

CCc1cc(C2=C(C(=O)O)N(c3ccccc3C(F)(F)F)S(=O)(=O)c3ccccc32)cc2c1OCO2
inactive: [1] | [2] | [3] | [4] | [5] | [6] | [8] | [10] | [11] | [12] | [13] | [15]
active: [7] 19.8 µM | [9] 11.1 µM | [14] 15.3 µM

COc1ccc(C(=O)Nc2nc3ccccc3c(NCc3ccccc3)c2C#N)cc1
active: [3] 3.97 µM | [6] 4.78 µM | [14] 6.22 µM
inactive: [1] | [2] | [4] | [5] | [7] | [8] | [9] | [10] | [11] | [12] | [13] | [15]

NC=O
inactive: [1] | [2] | [3] | [4] | [5] | [6] | [7] | [8] | [9] | [10] | [11] | [12] | [13] | [14] | [15]

CCCCC(CC)COC(=O)CCCCCCCC(=O)OCC(CC)CCCC (stereo not given)
inactive: [1] | [2] | [3] | [4] | [5] | [6] | [7] | [8] | [9] | [10] | [16] | [11] | [12] | [13] | [15]

— PubChem BioAssay (EPA / NIEHS)
